# PubChem BioAssay AID431 (Sanford-Burnham Center for Chemical Genomics, 2006)
# Hit rate of the full screen: of about 63,000 compounds, about 1,100 (1.7%) were called active. The entries come from a sample that favours actives as a whole. Results with a measured potency or affinity are listed apart. A number with no mark means an inactive call.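 Rule for the calls: active = compounds whose percent cytotoxicity in the single-dose primary screen, scaled between solvent and toxic-drug controls, exceeds 50; inactive = the rest.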
# Assay: cytotoxicity in KRAS-transformed pancreatic duct cells, primary screen, cell-based, fluorescence, HTS (AID 431);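 note: 0% = DMSO solvent wells and 100% = doxorubicin-treated wells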
# Details: HPDE-C7K KRASV12 cells, Alamar Blue viability, 48 h; at 10 µM; active compounds read high
row,SMILES,cytotoxicity
1,C=CCn1c(=N)c(C(=O)OCC)cc2c(=O)n3cccc(C)c3nc21,9.2%
2,O=C1C(Cl)=C(NCC2CCCO2)C(=O)N1CCc1ccccc1 (configuration not stated),-4.3%
3,COc1ccccc1C1CC(=O)Nc2cc3c(cc21)OCCO3 (configuration not stated),63.8% (active)
4,COc1ccccc1NC(=O)Nc1ccc2c(c1)OCCO2,-11.4%
5,Cc1ccc(C)c(S(=O)(=O)NC(CCC(N)=O)C(=O)O)c1 (configuration not stated),5%
6,CCCSc1nnc(Sc2nnnn2-c2ccccc2)s1,88.2% (active)
7,O=C(CSc1nc(-c2ccccc2)nc2c1CCCC2)N1CCOCC1,-14.2%
8,COc1ccc(C(=O)CN2C(=O)NC3(CCCc4ccccc43)C2=O)cc1OC (configuration not stated),3.3%
9,Cc1ccc(C)c(Cn2c(=O)n(CCC(=O)NCc3ccco3)c(=O)c3ccccc32)c1,3%
10,COc1ccc(C(=O)n2c(-c3ccco3)nc3ccccc32)cc1,58.3% (active)
11,Cc1csc(=N)n1CC(=O)N1CCc2ccccc21,-5.1%
12,Cc1cc(C)nc(NC(=O)c2cccc(Cl)c2)n1,-1.9%
13,O=S(=O)(Nc1cccnc1)c1ccc2c(c1)OCCO2,1.8%
14,Cc1nc2ccccc2n1-c1ccccc1,-12.4%
15,O=C(Nc1nnc(-c2ccco2)o1)C1CCCCC1,4.3%
16,CCCCNC(=O)c1ccccc1C(=O)NCCCC,-2.3%
17,N#CC1=C(N)NC(SCc2ccccc2)=C(C#N)C12CCCCC2,78.5% (active)
18,CCC(NC(C)C)C(O)c1ccc(O)c(O)c1 (configuration not stated),2.8%
19,Cc1cc(NC(=O)c2c(F)c(F)c(F)c(F)c2F)no1,-11.5%
20,O=C(N1CCOCC1)N1CCN(c2ccccn2)CC1,-19.2%
21,COc1cc(CN2CCSCC2)cc(OC)c1OC,-7.4%
22,CC(Oc1ccc(Cl)cc1Cl)C(=O)NCCCn1ccnc1 (configuration not stated),2.8%
23,O=C(/C=C/N1CCOCC1)c1coc2ccccc12,-4.5%
24,CCOc1ccc(-c2c(C#N)c(N)nc3c2c(=O)n(C)c(=O)n3C)cc1OC,-3.8%
25,CCOC(=O)N1CCC(NC(=O)CNS(=O)(=O)c2ccc(Br)s2)CC1,6.3%

row,SMILES,cytotoxicity
1,COCc1cc(=O)[nH]c(Nc2nc(C)c3ccc(C)cc3n2)n1,2.4%
2,CCN(CC)S(=O)(=O)c1ccc(OC(C)C)nc1,-11.5%
3,Cc1onc(-c2c(F)cccc2Cl)c1C(=O)NCCc1ccc(S(N)(=O)=O)cc1,-7.2%
4,O=C(O)COc1ccc(C(=O)Cc2ccc3c(c2)OCCCO3)c(O)c1,-4.8%
5,COCCOC(=O)c1[nH]c2c(c1C)C(=O)C(C(=O)OC)C(C)C2 (configuration not stated),0%
6,COc1ccc(C2N(c3ccc(F)cc3)C(=O)C3CCCN32)cc1 (configuration not stated),-2.8%
7,CC(C)CCN1C(=O)c2ccc(C(=O)NCC3CCCO3)cc2C1=O (configuration not stated),-6.8%
8,Cc1ccc(-n2c(SCC(=O)Nc3ccc4c(c3)OCO4)nnc2-c2ccoc2C)cc1,17%
9,COC(=O)c1ccc(CSc2nnc(NCc3ccccc3)s2)o1,-2.2%
10,COCCCn1c(SCC(=O)N2CCCCC2C)nnc1-c1ccco1 (configuration not stated),-0.2%
11,COc1ccc(OC)c(-n2c(O)cnc2Nc2nc(C)cc(C)n2)c1,-6.2%
12,O=S1(=O)C=C(SCCN2CCCCC2)c2ccccc21,6.2%
13,CC(=O)NC1CCN(C(=O)N2CCCC2)CC1,7.7%
14,COc1cc(C2=NOC(C(=O)NCc3ccc(F)cc3)C2)cc(OC)c1OC (configuration not stated),55.1% (active)
15,CCC(C(=O)c1ccc(O)cc1)c1ccccc1 (configuration not stated),18.5%
16,Cc1ccc2c(c1)CC1(CN2C)C(=O)OC2(CCCCC2)OC1=O,-4.6%
17,CS(=O)(=O)N1CCN(c2nc(-c3ccccc3)cs2)CC1,11.2%
18,Cc1cccc2nc(Cn3c(=O)n(CCC(=O)NCc4ccco4)c(=O)c4sccc43)cc(=O)n12,2.4%
19,N#CC1=C(N)C(C#N)(C#N)C2(C(=O)Nc3ccccc32)C2CCCC=C12 (configuration not stated),-18.9%
20,CCOC(=O)c1c(NC(=O)CSc2nc3c(c(=O)n(C)c(=O)n3C)n2C(C)C)sc(C)c1C,77.5% (active)
21,CCOC(=O)Nc1ccc2c(c1)N(C(=O)CCN1CCOCC1)c1ccccc1S2=O (configuration not stated),69.3% (active)
22,CCCNc1nc2c(c(=O)[nH]c(=O)n2C)n1CCC(C)C,9%
23,COC(=O)c1c(C(=O)OC)c2n(c1C)Cc1ccccc1C2,3%
24,CCOC(=O)Cc1csc(NC(=O)CSc2nnc(-c3ccc(C)cc3)o2)n1,-11.9%
25,Nc1cccc(-c2nc3ccc(N)cc3s2)c1,50.7% (active)

row,SMILES,cytotoxicity
1,Cn1nc(-c2ccc(Cl)cc2)c2cc(C(=O)N3CCN(c4ccccn4)CC3)sc21,-7.2%
2,CCn1c(SCC(=O)Nc2ccc3c(c2)OCCO3)nnc1-c1ccco1,5.8%
3,CC1CCc2nc(NC(=O)CN3CCN(c4ccccc4)CC3)sc2C1 (configuration not stated),-5.6%
4,Cc1nnc(SCCn2c(N3CCN(C)CC3)nc3c2c(=O)n(C)c(=O)n3C)s1,3.6%
5,N#Cc1c2c(c(=S)n(-c3ccccc3)c1N)CCCC2,0.5%
6,NS(=O)(=O)c1ccc(NC=C2C(=O)OC3(CCCCC3)OC2=O)cc1,8.5%
7,OC(Cn1cncn1)c1ccc(Cl)cc1Cl (configuration not stated),1.1%
8,O=C(CSc1nnc(-c2ccccc2)o1)n1c2c(c3ccccc31)CCCC2,69.9% (active)
9,CCOC(=O)c1ccc(NC(=O)CSc2nnc(-c3cccs3)n2CC)cc1,0.1%
10,COc1ccccc1CCC(=O)Nc1nc2ccccc2[nH]1,3.7%
11,CCSC1=C(C#N)C2(CCCC2)C(C#N)=C(N)N1,18.9%
12,Clc1ccc(NC2=NCCC2)cc1Cl,-1.4%
13,O=C(Nc1ccc(Cl)cn1)c1cc2ccccc2o1,-4.1%
14,O/N=C(/Cc1ccccn1)c1ccccc1,-1.3%
15,COc1ccc(S(=O)(=O)n2nc(OC(=O)c3ccc(C)cc3)cc2N)cc1,-7.7%
16,O=C(O)c1ccccc1C(=O)c1cccs1,-9.3%
17,Cc1ccc(C(=O)CSC2=C(C#N)C(c3ccco3)C3=C(CCCC3=O)N2)cc1 (configuration not stated),77.3% (active)
18,COCCn1c(Cc2ccccc2)nnc1SCC(=O)NC(C)C,-14.6%
19,COc1ccc(CCn2c(N)c(C(=O)NCc3ccco3)c3nc4ccccc4nc32)cc1OC,57.5% (active)
20,O=C(CN1CCN(S(=O)(=O)c2ccc(F)cc2)CC1)Nc1ccc2c(c1)OCO2,0.6%
21,CC1=Nn2c(nnc2-c2ccco2)SC1,-17.8%
22,COc1cccc(-c2nc(NC(C)C)c3ccccc3n2)c1O,42.1%
23,CC(C)(C)c1ccc(C(O)CCCN2CCC(C(O)(c3ccccc3)c3ccccc3)CC2)cc1 (configuration not stated),121% (active)
24,O=C(Nc1ccc(S(=O)(=O)N2CCCc3ccccc32)cc1)C1CCCO1 (configuration not stated),12.3%
25,c1cncc(Nc2nc(-c3cccnc3)cs2)c1,15%

row,SMILES,cytotoxicity
1,COc1ccc(OC)c(S(=O)(=O)Nc2cc(OC)c(Cl)cc2OC)c1,6.9%
2,CC(/C=C/c1ccccc1)=N/O,-7.4%
3,COCc1cc(CN2CCCC2)c(O)c2ncccc12,-4.6%
4,CCCc1nc(-c2cc3ccc(C)cc3[nH]c2=O)no1,6.3%
5,O=C(Oc1ccc2c(c1)OCO2)c1cccs1,-6%
6,O=C(NC1CCCc2ccccc21)C1CCN(S(=O)(=O)c2cnc[nH]2)CC1 (configuration not stated),-2.5%
7,CCOc1ccc(C)cc1S(=O)(=O)N1CCCCC1,7.7%
8,CCOC(=O)c1ccccc1NC(=O)CN(c1ccccc1OC)S(C)(=O)=O,-1.1%
9,O=C(CSc1nnc(-c2ccc(S(=O)(=O)N3CCCC3)cc2)o1)NCc1ccco1,-15.4%
10,COc1ccc(-c2[nH]ncc2-c2ccc(Cl)cc2)c(O)c1,47%
11,COc1ccccc1Oc1cc(C#N)c(C#N)cc1-n1nnc2ccccc21,-24.3%
12,O=C1CN(C(=O)c2cccs2)c2ccccc2N1,-12.5%
13,COc1cc(Br)cc(/C=N/c2ncn[nH]2)c1O,85.2% (active)
14,CC(CC1C(C#N)=C(N)OC2=C1C(=O)CCC2)c1ccccc1 (configuration not stated),-2.7%
15,Cc1c(C(=O)OCCOC(C)C)[nH]c2c1C(=O)CC(C)(C)C2,-19.6%
16,CCOC(=O)c1cc2c(c(CSc3nc4ccccc4c(=O)n3Cc3ccco3)c1)OCOC2,62.1% (active)
17,CCSc1nnc(NC(=O)C(C)(C(F)(F)F)C(F)(F)F)s1,-1.2%
18,CC(O)CCc1nc2ccc(C(=O)O)cc2[nH]1 (configuration not stated),-5.2%
19,Oc1c(CN2CCN(c3ccccn3)CC2)cc(Cl)c2cccnc12,28.4%
20,C=CCn1c(SCC(=O)Nc2cc3oc4ccccc4c3cc2OC)nnc1-c1cnccn1,50.9% (active)
21,CCOC(=O)CC(=O)CSc1nc(N)c(C#N)c(-c2ccc(Cl)cc2)c1C#N,68.4% (active)
22,CCOC(=O)CNC(=O)Nc1cc(C(C)(C)C)nn1-c1ccccc1,-5.3%
